# Measured values taken from PubChem BioAssay (NCI).
# Compounds without any hit were thinned out: in the full panel of roughly 79,000, 15% have a hit. A number with no mark means an inactive call. The source made the active and inactive calls. Cut-off read from the data, not from the text of the source: active = growth inhibition above about 70%; inactive = the rest.
# Key:
# [1] = NCI Yeast Anticancer Drug Screen. Data for the rad52 strain (AID 147);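 note: 0% = growth of vehicle-treated control cultures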; conditions: S. cerevisiae rad52 mutant growth inhibition, stronger effect = higher value
# Procedure, shortened: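 Here a repair-compromised yeast strain receives each compound; its growth is then quantified and normalised to vehicle-only controls.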
# [2] = NCI Yeast Anticancer Drug Screen. Data for the wt1 strain (AID 149);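 note: 0% = growth of vehicle-treated wt1 cultures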; conditions: S. cerevisiae wt1 strain (SPY 50644) growth inhibition, stronger effect = higher value
# Procedure, shortened: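 Measured: growth of wt1 yeast under compound versus vehicle treatment, reported as inhibition.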
# [3] = NCI Yeast Anticancer Drug Screen. Data for the rad50EPP+ strain (AID 151);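 note: 0% = growth of vehicle-treated control cultures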; conditions: S. cerevisiae rad50 mutant strain, stronger effect = higher value
# Procedure, shortened: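 Read-out is yeast growth inhibition relative to vehicle; cells used were the rad50EPP+ strain.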
# [4] = NCI Yeast Anticancer Drug Screen. Data for the mgt1 strain (AID 153); conditions: S. cerevisiae mgt1 mutant growth inhibition, stronger effect = higher value
# Procedure, shortened: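 Measured: inhibition of mgt1 yeast growth by compound, normalized to vehicle-treated cultures.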
# [5] = NCI Yeast Anticancer Drug Screen. Data for the rad50 strain (AID 155);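 note: 0% = growth of vehicle-only cultures of the same strain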; conditions: S. cerevisiae rad50 strain growth inhibition, stronger effect = higher value
# Procedure, shortened: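 Growth of the mutant yeast was measured after compound exposure and referenced to vehicle-treated cultures.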
# [6] = NCI Yeast Anticancer Drug Screen. Data for the mec2-1 strain (AID 157); conditions: S. cerevisiae mec2-1 strain, stronger effect = higher value
# Procedure, shortened: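 Using mec2-1 yeast: add compound, measure growth, express inhibition versus vehicle-treated cultures.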
# [7] = NCI Yeast Anticancer Drug Screen. Data for the rad14 strain (AID 159);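 note: 0% = growth of vehicle-treated control cultures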; conditions: S. cerevisiae rad14 strain growth inhibition, stronger effect = higher value
# Procedure, shortened: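 Here, inhibition of yeast growth was measured after compound exposure, using a strain with a genetic defect in DNA damage repair and vehicle-treated cultures as the reference.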
# [8] = NCI Yeast Anticancer Drug Screen. Data for the sgs1 mgt1 strain (AID 161);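 note: 0% = growth of cultures given vehicle only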; conditions: S. cerevisiae sgs1 mgt1 strain, stronger effect = higher value
# Procedure, shortened: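 Growth of a repair-deficient yeast mutant was monitored after compound treatment and expressed as inhibition relative to vehicle-treated cultures.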
# [9] = NCI Yeast Anticancer Drug Screen. Data for the CLN2oe strain (AID 163);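 note: 0% = growth of vehicle-only control cultures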; conditions: S. cerevisiae CLN2oe strain, stronger effect = higher value
# Procedure, shortened: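 Whole-cell yeast growth assay. A strain engineered for altered cell-cycle control received compound, and inhibition relative to vehicle-treated cultures was recorded.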
# [10] = NCI Yeast Anticancer Drug Screen. Data for the cln2 rad14 strain (AID 165);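 note: 0% = growth equal to vehicle treated cultures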; conditions: S. cerevisiae cln2 rad14 strain, stronger effect = higher value
# Procedure, shortened: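 Yeast strain cln2 rad14, bearing defects in cell cycle control and DNA repair, serves as the test system; values reflect growth inhibition compared with vehicle.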
# [11] = NCI Yeast Anticancer Drug Screen. Data for the bub3 strain (AID 167); conditions: S. cerevisiae bub3 mutant strain, stronger effect = higher value
# Procedure, shortened: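 Whole-cell yeast assay. The mutant strain was incubated with compounds, and growth inhibition was determined by comparison with vehicle-treated cells.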
# [12] = NCI Yeast Anticancer Drug Screen. Data for the wt2 strain (AID 169);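 note: 0% = growth of vehicle-treated yeast cultures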; conditions: S. cerevisiae wt2 strain growth inhibition, stronger effect = higher value
# Procedure, shortened: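 Treated yeast vs. vehicle-treated yeast: growth inhibition determined.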
# [13] = NCI Yeast Anticancer Drug Screen. Data for the mlh1 strain (AID 171);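 note: 0% = growth of vehicle-treated control cultures of the same strain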; conditions: S. cerevisiae mlh1 strain growth inhibition, stronger effect = higher value
# Procedure, shortened: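 A yeast strain with a defined genetic lesion serves as the test organism. Cultures receive compound or vehicle, and growth is measured.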
# [14] = NCI Yeast Anticancer Drug Screen. Data for the sgs1 strain (AID 173);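 note: 0% = growth of vehicle-only control cultures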; conditions: S. cerevisiae sgs1 mutant, stronger effect = higher value
# Procedure, shortened: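 A genetically defined yeast mutant is incubated with the test compound, and its growth is compared to that of the same strain given vehicle.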
# [15] = NCI Yeast Anticancer Drug Screen. Data for the mlh1 rad18 strain (AID 175); conditions: S. cerevisiae mlh1 rad18 strain growth inhibition, stronger effect = higher value
# Procedure, shortened: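 Steps: expose repair-defective yeast to compound; measure growth; express inhibition against vehicle-treated controls.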
# [16] = NCI Yeast Anticancer Drug Screen. Data for the rad18 strain (AID 177); conditions: S. cerevisiae rad18 mutant growth inhibition, stronger effect = higher value
# Procedure, shortened: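 Measured value is growth inhibition of a yeast strain bearing a DNA repair alteration, referenced to vehicle-treated cells.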
# [17] = at 5.0 µM (retest, dose inferred, filed as 0.5)
# [18] = at 50.0 µM (retest, dose inferred, filed as 5.0)
smiles,measurement,setting,value
CC1=C(SCc2ccccc2)C(=O)c2ccccc2C1=O,growth inhibition,[1]; at 1.2 µM,-28%
same,growth inhibition,[1]; at 3.7 µM,-24%
same,growth inhibition,[1]; at 11.0 µM,4%
same,growth inhibition,[1]; at 33.0 µM,81% (active)
same,growth inhibition,[1]; at 100.0 µM,90% (active)
same,growth inhibition,[2]; at 1.2 µM,-15%
same,growth inhibition,[2]; at 3.7 µM,-15%
same,growth inhibition,[2]; at 11.0 µM,-7%
same,growth inhibition,[2]; at 33.0 µM,64%
same,growth inhibition,[2]; at 100.0 µM,91% (active)
same,growth inhibition,[3]; at 1.2 µM,-28%
same,growth inhibition,[3]; at 3.7 µM,-20%
same,growth inhibition,[3]; at 11.0 µM,-4%
same,growth inhibition,[3]; at 33.0 µM,35%
same,growth inhibition,[3]; at 100.0 µM,59%
same,growth inhibition,[4]; at 1.2 µM,-74%
same,growth inhibition,[4]; at 3.7 µM,-64%
same,growth inhibition,[4]; at 11.0 µM,-51%
same,growth inhibition,[4]; at 33.0 µM,43%
same,growth inhibition,[4]; at 100.0 µM,89% (active)
same,growth inhibition,[5]; at 1.2 µM,-12%
same,growth inhibition,[5]; at 3.7 µM,-22%
same,growth inhibition,[5]; [17],99% (active)
same,growth inhibition,[5]; at 11.0 µM,8%
same,growth inhibition,[5]; at 33.0 µM,81% (active)
same,growth inhibition,[5]; [18],91% (active)
same,growth inhibition,[5]; at 50.0 µM,68.9%
same,growth inhibition,[5]; at 100.0 µM,87% (active)
same,growth inhibition,[6]; at 1.2 µM,-78%
same,growth inhibition,[6]; at 3.7 µM,-69%
same,growth inhibition,[6]; [17],98% (active)
same,growth inhibition,[6]; at 11.0 µM,-68%
same,growth inhibition,[6]; at 33.0 µM,74% (active)
same,growth inhibition,[6]; [18],92% (active)
same,growth inhibition,[6]; at 50.0 µM,51.1%
same,growth inhibition,[6]; at 100.0 µM,90% (active)
same,growth inhibition,[7]; at 1.2 µM,-32%
same,growth inhibition,[7]; at 3.7 µM,-37%
same,growth inhibition,[7]; at 11.0 µM,-35%
same,growth inhibition,[7]; at 33.0 µM,85% (active)
same,growth inhibition,[7]; at 100.0 µM,92% (active)
same,growth inhibition,[8]; [17],-23%
same,growth inhibition,[8]; [18],34%
same,growth inhibition,[8]; at 50.0 µM,71.3% (active)
same,growth inhibition,[9]; at 1.2 µM,-44%
same,growth inhibition,[9]; at 3.7 µM,-22%
same,growth inhibition,[9]; at 11.0 µM,-27%
same,growth inhibition,[9]; at 33.0 µM,63%
same,growth inhibition,[9]; at 100.0 µM,80% (active)
same,growth inhibition,[10]; [17],44%
same,growth inhibition,[10]; [18],53%
same,growth inhibition,[10]; at 50.0 µM,46.2%
same,growth inhibition,[11]; at 1.2 µM,-14%
same,growth inhibition,[11]; at 3.7 µM,-17%
same,growth inhibition,[11]; [17],20%
same,growth inhibition,[11]; at 11.0 µM,26%
same,growth inhibition,[11]; at 33.0 µM,84% (active)
same,growth inhibition,[11]; [18],64%
same,growth inhibition,[11]; at 50.0 µM,79% (active)
same,growth inhibition,[11]; at 100.0 µM,90% (active)
same,growth inhibition,[12]; at 1.2 µM,-19%
same,growth inhibition,[12]; at 3.7 µM,-40%
same,growth inhibition,[12]; at 11.0 µM,-10%
same,growth inhibition,[12]; at 33.0 µM,75% (active)
same,growth inhibition,[12]; at 100.0 µM,92% (active)
same,growth inhibition,[13]; at 1.2 µM,-43%
same,growth inhibition,[13]; at 3.7 µM,-29%
same,growth inhibition,[13]; at 11.0 µM,-19%
same,growth inhibition,[13]; at 33.0 µM,62%
same,growth inhibition,[13]; at 100.0 µM,89% (active)
same,growth inhibition,[14]; at 1.2 µM,-53%
same,growth inhibition,[14]; at 3.7 µM,-56%
same,growth inhibition,[14]; at 11.0 µM,-29%
same,growth inhibition,[14]; at 33.0 µM,76% (active)
same,growth inhibition,[14]; at 100.0 µM,90% (active)
same,growth inhibition,[15]; [17],99% (active)
same,growth inhibition,[15]; [18],92% (active)
same,growth inhibition,[15]; at 50.0 µM,73.5% (active)
same,growth inhibition,[16]; at 1.2 µM,-23%
same,growth inhibition,[16]; at 3.7 µM,-46%
same,growth inhibition,[16]; at 11.0 µM,-27%
same,growth inhibition,[16]; at 33.0 µM,79% (active)
same,growth inhibition,[16]; at 100.0 µM,90% (active)
